High-throughput results deposited in PubChem BioAssay by The Scripps Research Institute Molecular Screening Center.
Compounds with a hit are over-represented: about 3.4% of the library has one in this group of screens.
ADAM10 inh: human ADAM10 inhibitors, primary screen, biochemical, QFRET, HTS; AID 720582, 2013; inhibition, % at 7 µM; actives 0.62% (n = 370,000); recombinant ADAM10, EDANS/DABCYL FRET peptide cleavage, 3 h; Disintegrin and metalloproteinase domain-containing protein 10 (Homo sapiens), O14672;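 active = inhibition above a per-campaign cutoff equal to the mean of compounds falling between control-based bounds plus 3 SD, cut at about 20% in these data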;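 also: 0% = DMSO wells while the 100% control is not disclosed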
PLCb3 inh: human PLC-beta3 inhibitors, primary screen, biochemical, fluorescence. 1-phosphatidylinositol 4,5-bisphosphate phosphodiesterase beta-3 (Homo sapiens), Q01970. Purified PLC-beta3, fluorogenic substrate. inhibition, % at 12.2 µM. actives 0.18% (n = 370,000). AID 720704, 2013; in the data active = inhibition above about 11%;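 also: 0% = median of compound wells on plate and 100% = full blocker control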
ADAM17 inh: ADAM17 inhibitors, primary screen, biochemical, QFRET; Disintegrin and metalloproteinase domain-containing protein 17 (Homo sapiens), P78536; recombinant ADAM17, EDANS/DABCYL FRET peptide cleavage; inhibition, % at 6.95 µM; actives 0.83% (n = 370,000);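 active = inhibition above the mean of compounds lying between control limits plus 3 SD, set per campaign, cut at about 8.5% in these data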;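 also: 0% = DMSO-only wells as the low control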
KLK7 zymogen act: proKLK7 zymogen activators, primary screen, biochemical, fluorescence intensity; Kallikrein-7 (Homo sapiens), P49862; purified proKLK7, EDANS-DABCYL substrate fluorescence; 100% is mature enzyme control, 0% vehicle; activation, % at 7 µM; actives 0.9% (n = 370,000); AID 652039, 2013;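 active = activation above the mean of all tested compounds plus 3 SD, computed per campaign excluding outliers beyond control limits, cut at about 13% in these data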
PLC-gamma1 inh: PLC-gamma1 enzyme inhibitors, primary screen, biochemical, fluorescence, purified enzyme; 1-phosphatidylinositol 4,5-bisphosphate phosphodiesterase gamma-1 (Homo sapiens), P19174; fluorogenic substrate; inhibition, % at 12.2 µM; actives 0.84% (n = 370,000); in the data active = inhibition above about 9.5%
sPLA2-III inh: human group III sPLA2 inhibitors, primary screen, biochemical, QFRET, BODIPY PC-A2 liposome substrate; Group 3 secretory phospholipase A2 (Homo sapiens), Q9NZ20; QFRET BODIPY PC-A2 liposome hydrolysis, fluorescence; inhibition, % at 12.2 µM; actives 0.56% (n = 370,000); AID 743126, 2013;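 active = inhibition above mean plus 3 SD of compounds lying within the high and low control bounds, cut at about 19% in these data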;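 also: 0% = median of test compound wells and 100% = no enzyme DMSO wells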
sPLA2 confirm: human group III sPLA2 inhibitors, confirmation, biochemical, QFRET, triplicate | shares compounds with sPLA2-III inh | recombinant hGIII-sPLA2, BODIPY PC-A2 QFRET fluorescence | inhibition, % at 12.2 µM | actives 34% (n = 2,000) | AID 743280, 2014;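 active = mean inhibition across triplicates above the hit cutoff set in the earlier primary screen, cut at about 19% in these data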;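 also: 0% = enzyme with DMSO and 100% = DMSO wells lacking enzyme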
535nm interf: 535nm fluorescence optical interference, confirmation, artefact control for HGIII-sPLA2 inhibitor project, biochemical, QFRET; BODIPY FL product fluorescence interference; actives 8.5% (n = 2,000); inhibition, % at 12.2 µM; shares compounds with sPLA2-III inh;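 active = average inhibition above the solvent-only control mean plus 3 SD, cut at about 6% in these data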;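 also: 0% = DMSO with substrate plus product and 100% = DMSO with substrate alone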
535nm interf DR: 535nm fluorescence optical interference, dose response, artefact control for HGIII-sPLA2 inhibitor project, biochemical, QFRET. shares compounds with sPLA2-III inh. BODIPY FL product fluorescence interference, cell-free. IC50, µM. 240 tested, under 10 active;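 active = IC50 at or below 10 µM; inactive = IC50 above 10 µM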
Active calls of the source: *; i = inactive; / = no result given.

SMILES | ADAM10 inh | PLCb3 inh | ADAM17 inh | KLK7 zymogen act | PLC-gamma1 inh | sPLA2-III inh | sPLA2 confirm | 535nm interf | others
CC(CCc1ccccc1)NC(=O)c1ccc(C(=O)NC(C)CCc2ccccc2)cc1 (centres undefined) | -11 | -2 | -3 | 0 | 0 | 1 | / | /
Cc1cc(C(=O)NNC(=O)Nc2ccccc2)no1 | -4 | -4 | -6 | 0 | 3 | 0 | / | /
O=C1NC(=O)C2(CCOc3ccc(F)cc32)N1 (centres undefined) | -9 | 1 | -2 | 0 | -1 | 5 | / | /
Cc1nc2c(C)cccn2c1/C(O)=C1\C(=O)C(=O)N(CCN(C)C)C1c1ccccc1 (centres undefined) | 1 | -9 | -3 | -1 | -2 | 20* | 6 | 0
COc1cccc(NC(=O)N(Cc2ccco2)C(C)c2cccs2)c1 (centres undefined) | -1 | 5 | 6 | 1 | 5 | 5 | / | /
O=C(CNC(=O)C1CCCCC1)Nc1ccccc1Cl | 4 | -2 | -3 | 0 | 1 | -4 | / | /
COc1ccc(C(=O)NC(=S)NNC(=O)c2ccc(NC(=O)C(C)C)cc2)cc1 | 4 | -5 | -2 | 0 | -3 | 26* | 27* | -5
O=C(Cc1ccc(NC(=O)C2CCN(C(=O)CCc3ccccc3)CC2)cc1)Nc1cccc(C(=O)N2CCCC2)c1 | -19 | -6 | -7 | 1 | -2 | -16 | / | /
CCN(CC)CCNC(=O)c1ccc(NC(=O)C2CC(=O)N(CCc3ccc(OC)c(OC)c3)C2)cc1 (centres undefined) | -13 | -6 | -3 | 0 | 0 | 13 | / | /
CCC(=O)NC(c1cccs1)c1cc(Cl)c2cccnc2c1O (centres undefined) | 9 | -32 | 8 | 0 | -27 | 14 | / | /
O=S(=O)(Nc1ccc(S(=O)(=O)Nc2ccccc2)cc1)c1ccccc1 | 7 | 5 | 1 | 1 | 0 | -58 | / | /
Cc1ccc(NC(=O)NNC(=O)c2cc3ccccc3cc2O)cc1C | -11 | -152 | -9 | -3 | -104 | 28* | 26* | 3
COc1cc2c(cc1OC)C(c1ccccc1)=NCC2 | -8 | -142 | -4 | 6 | -136 | 27* | 0 | -11
COc1ccc(NC(=O)NNC(=O)c2ccc3ccccc3c2O)cc1OC | -486 | -113 | -161 | -1 | -67 | 28* | 28* | 1 | 535nm interf DR=>122
O=C(CSc1cccc2cccnc12)OCC(=O)c1ccc(Br)cc1 | -33 | -12 | -12 | 6 | -9 | -1 | / | /
CCn1c(-c2csc(C(C)C)c2)n[nH]c1=S | 3 | 6 | 2 | -2 | 3 | 22* | 29* | 2 | 535nm interf DR=>122
COC(=O)C1=CN(c2ccc(N3CCOCC3)cc2)C(N)=C(C#N)C1c1cccc(OC)c1OC (centres undefined) | -22 | -19 | -8 | 0 | -5 | 20* | -5 | -20
CCCCNC(=S)NNC(=O)c1csc(C)c1C | 9 | -3 | 6 | 0 | -1 | 27* | 29* | -2 | 535nm interf DR=>122
CC(CC(=O)Nc1ccc2c(c1)c(=O)n(C)n2Cc1ccc(Cl)cc1)C(F)(F)F (centres undefined) | i | -318 | -402 | 11 | -259 | -12 | / | /
O=C1c2ccccc2C(=O)N1CCSc1n[nH]c(=S)s1 | 1 | 4 | 0 | 0 | 2 | 20* | 25* | 5
COc1ccc(C(=O)NC(C)c2nnc(SCC(=O)NC3CCCC3)n2C)cc1 (centres undefined) | 0 | -2 | 1 | 0 | 1 | -4 | / | /
CCCOc1ccc(C(=O)NCCO)cc1 | 2 | 6 | -3 | -1 | 2 | -1 | / | /
CC(C)OC(=O)CSc1nc2c(cc1C#N)CCCCC2 | -18 | -33 | -7 | 0 | -21 | -4 | / | /
CNC(=S)N/N=C/c1cc(Br)cc(Br)c1O | -128 | -386 | -44 | -7 | -340 | 44* | 51* | 5 | 535nm interf DR=>122
COc1ccc(C2=Nc3ccccc3NC(=O)C2N(C(=O)c2cnc(C)cn2)c2ccc(N3CCOCC3)cc2)cc1 (centres undefined) | -4 | -1 | -2 | 0 | -4 | -8 | / | /
SMILES | ADAM10 inh | PLCb3 inh | ADAM17 inh | KLK7 zymogen act | PLC-gamma1 inh | sPLA2-III inh | sPLA2 confirm | 535nm interf | others
CCCCNCc1nc2ccccc2c(=O)[nH]1 | 2 | 2 | -9 | -1 | 6 | 27* | 15 | -2
Cc1ccccc1OCC(=O)NNC(=S)NC(=O)c1ccccc1[N+](=O)[O-] | 12 | -1 | 5 | 0 | -1 | 23* | 28* | -4 | 535nm interf DR=>122
CCOC(=O)C1CC(c2ccccc2)=NNC1=O (centres undefined) | 1 | 2 | -1 | 0 | 0 | -44 | / | /
O=C(Nc1ccc([N+](=O)[O-])cn1)c1cccnc1 | 4 | -1 | -5 | 0 | 2 | 20* | 5 | -4
Cc1ccc(NC(=S)NNC(=O)c2ccccc2O)c(C)c1 | -38 | -19 | -12 | -3 | -13 | 49* | 37* | -1 | 535nm interf DR=>122
COc1ccc(S(=O)(=O)N2CCOC2CNC(=O)C(=O)NCc2ccc(F)cc2)cc1OC (centres undefined) | 2 | -5 | -1 | -1 | 3 | 1 | / | /
CCC(=O)Nc1ccc2c(c1)C(=O)N(C)[C@@H]1CC[C@@H](CC(=O)NCCN3CCCCC3)O[C@H]1CO2 | -16 | -3 | -9 | 0 | 8 | 21* | 2 | -5
CC(C)c1onc(C(=O)N(C)Cc2ccccc2)c1[N+](=O)[O-] | -12 | 2 | 4 | 0 | 4 | 22* | -5 | 1
Cc1ccc(Nc2c(-c3ccccn3)nc3cccc(C)n23)cc1 | 16 | -16 | 5 | 0 | -4 | 23* | 12 | -25
O=C(Nc1cc(C(F)(F)F)ccc1Cl)c1ccncc1 | -4 | -7 | -5 | 0 | -2 | 5 | / | /
COc1ccc(-c2c(C)oc3c(CN4CCCCC4C)c(O)ccc3c2=O)cc1OC (centres undefined) | i | i | -236 | 5 | -453 | -1 | / | /
Oc1ccc(Nc2nc(-c3cccs3)cs2)cc1 | -12 | -31 | -8 | 0 | -21 | 23* | 23* | 9.7*
C=CCN(C)C(C#Cc1ccccc1)Cc1ccccc1 (centres undefined) | -1 | -2 | 1 | / | 0 | -1 | / | /
Cc1ccc(OCCCN2C(=O)C(=O)c3cccc(C)c32)cc1 | 3 | 2 | 6 | 0 | 1 | 26* | 26* | -3
